Source: PubChem BioAssay (NCATS)
Inconclusive results are not listed. Calls of active or inactive are those of the source. Unless noted, the call rests on the fitted dose curve; in most records, active means well fitted curve in the direction sought with a large enough effect; inconclusive means small, poorly fitted or top-dose-only effect, or another doubt; inactive means no such curve, though single readings can be large; an effect the other way counts as inactive or inconclusive.

Tests used:
[1] = Cellular Toxicity (caspase-3) H-4-II-E (AID 663);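 further: cells exposed to compound for 16 hr before readout; 0% = DMSO basal and 100% = 100 µM tamoxifen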
Outline: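 H-4-II-E rat hepatoma, 1500 cells/well, 5 hr settle at 37 °C; compound 16 hr, 37 °C, complete medium; Caspase-Glo 3/7, 20 min RT; luminescence. DMSO = 0%, 100 uM tamoxifen = 100%; Hill-equation AC50.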

[2] = Cellular Toxicity (caspase-3) Hek293 (AID 664);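 further: cells exposed to compound for 16 h at 37 °C before readout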
Outline: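 Concentration-response qHTS: caspase 3/7 activation measured by luminescent aminoluciferin substrate cleavage after 16 h compound exposure of Hek 293 cells. AC50 from Hill equation, with DMSO as basal and 100 uM tamoxifen as 100%.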

[3] = Cellular Toxicity (caspase-3) N2a (AID 665);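 further: compound exposure lasted 16 h at 37 °C before readout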
Outline: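 Caspase-3/7 activation measured as luminescence from Caspase-Glo reagent (1 h, room temperature) after 16 h compound exposure of mouse N2a cells. AC50 values from Hill-equation concentration-response, scaled between DMSO and 10 uM staurosporine.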

[4] = Cellular Toxicity (caspase-3) NIH 3T3 (AID 666);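 further: caspase signal read after 16 h compound exposure; 0% = DMSO basal and 100% = 100 µM tamoxifen stimulation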
Outline: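 Caspase-Glo 3/7 luminescence reported caspase activation in 1000 NIH 3T3 cells/well after 16 h compound exposure at 37 C. DMSO set basal and 100 uM tamoxifen set 100% stimulation; concentration-response modeled with the Hill equation for AC50.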

[5] = Cellular Toxicity (caspase-3) Renal Proximal Tubule (AID 667);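 further: cells exposed to compound for 16 hours at 37 °C before detection; 0% = DMSO basal and 100% = 10 µM staurosporine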
Outline: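 AC50 derived by standard Hill fit of concentration-response data, normalized between DMSO basal and 10 uM staurosporine as 100% stimulation. Cells: primary rat kidney proximal tubule, 16 h treatment at 37 °C.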

[6] = molecular target: Cytochrome P450 3A4 (Homo sapiens) (UniProt P08684); assay: qHTS Assay for Inhibitors and Substrates of Cytochrome P450 3A4 (AID 884); further: series mostly up to about 57 µM; on the % scale 0 is the no-effect control and ±100 the full control effect; nearly all actives have a fitted effect of over 50% in size
Outline: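 Luminescent readout of luciferin produced by CYP3A4 (20 nM) dealkylation of Luciferin-PPXE, 25 uM (its KM). NADPH-driven reaction ran 60 min at RT after 10 min compound preincubation; data scaled to 57 uM ketoconazole as 100% inhibition.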

[7] = Cell Viability - LYMP2-001 (AID 921);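 further: series mostly up to about 92 µM; cells exposed to compound for 24 h at 37 °C; 0% = DMSO only and full inhibition = tetraoctylammonium bromide control wells; nearly all actives have a fitted effect of over 70% in size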
Outline: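 Steps: seed 2500 lymphoblastoid cells/well; 5 hr, 37 C; add compound; 24 hr, 37 C; CellTiter-Glo reagent, 30 min room temperature; read luminescence. Concentration-response modeled by Hill equation for AC50.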

[8] = MultiTox-Fluor Cytotoxicity Assay - LYMP1-001 - Dead Cells (AID 946)
Outline: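 Cytotoxicity as increased dead-cell protease fluorescence (bis-AAF-R110, 485/520 nm), read 60 min after MultiTox-Fluor reagent. Human lymphoblastoid line exposed 16 h; Hill-fitted AC50, with DMSO as 0% and 15 uM tetraoctylammonium bromide as 100%.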

[9] = Confirmation and Secondary Assay for Modulators of Hemoglobin Beta Chain Splicing at IVS2 654 locus (AID 910);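 further: HeLa cells stably carrying EGFP split by mutant beta-globin IVS2-654 intron; % of control where 0% means no effect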
Outline: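 HeLa cells stably expressing EGFP interrupted by β-globin IVS2-654 intron, seeded overnight in Opti-MEM/2% FCS, then treated 2 days at 37 °C. Restored splicing read as total peak GFP intensity per well by laser scanning cytometry (488 nm excitation, 500–520 nm emission); 500 nM antisense PNA as control.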

[10] = Confirmation and Secondary Assay for Modulators of Hemoglobin Beta Chain Splicing at IVS2 705 locus (AID 930);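 further: HeLa cells stably expressing the EGFP-705 splicing reporter; GFP fluorescence per well restored by corrected splicing of the IVS2-705 intron in EGFP; series mostly up to about 46 µM; % of control where 0% means no effect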
Outline: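 Per-well GFP, captured at 1 x 8 µm resolution with 488 nm excitation, served as the read-out for HeLa EGFP-705 cells incubated 2 days with test compound versus DMSO.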

[11] = molecular target: Cytochrome P450 2C9 (Homo sapiens) (UniProt P11712); assay: qHTS Assay for Inhibitors and Substrates of Cytochrome P450 2C9 (AID 883); further: nearly all actives have a fitted effect of over 60% in size; further: potency means the concentration at half of the fitted maximal effect; on activity change, negative = inhibition: on the % scale 0 is the no-effect control and ±100 the full control effect
Outline: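 Signal: luciferase luminescence reporting luciferin produced by CYP2C9. Conditions: 10nM enzyme, Luciferin-H 100uM at KM, 25mM KPO4, 37C, 60 min NADPH-driven reaction. Reference: 57uM sulphaphenazole as 100% inhibition.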

[12] = molecular target: Cytochrome P450 2C19 (Homo sapiens) (UniProt P33261); assay: qHTS Assay for Inhibitors and Substrates of Cytochrome P450 2C19 (AID 899); further: on the % scale 0 is the no-effect control and ±100 the full control effect; nearly all actives have a fitted effect of over 60% in size
Outline: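 Signal comes from luciferase acting on luciferin released by CYP2C19-mediated hydroxylation of Luciferin-H EGE, 10uM (KM). Assay mix: 5nM enzyme, 50mM KPO4; 60 min at 37C with NADPH regeneration. Data normalized against 57uM ketoconazole.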

[13] = molecular target: Guanine nucleotide-binding protein G(i) subunit alpha-1 (Homo sapiens) (UniProt P63096); assay: qHTS Assay for Inhibitors of RGS12 GoLoco Motif Activity (Green Fluorophore) (AID 879);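 further: 0% = labeled peptide with Gαi1 and full inhibition = labeled peptide alone without protein; negative values mean loss of peptide binding seen as reduced polarization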
Outline: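 A drop in FITC polarization marked displacement of the FITC-tagged RGS12 GoLoco peptide (10 nM) from Gαi1 (50 nM). Compounds were incubated 10 min at room temperature in Tris pH 7.5 buffer containing 150 mM NaCl, 0.1 mM GDP and 0.05% NP40; unlabeled peptide titration served as control.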

[14] = qHTS Assay for Identification of Small Molecule Agonists for Thrombopoietin (TPO) Signaling Pathway (AID 917); further: on the % scale 0 is the no-effect control and ±100 the full control effect
Outline: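 Cell-based luciferase reporter screen. Mouse Ba/F3 line stably expressing human TPO receptor; IL-3 removed overnight before plating. Co-treatment with compound and EC50 TPO (26 pM), 24 hrs at 37 C, then luminescence.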

[15] = molecular target: Muscarinic acetylcholine receptor M1 (Rattus norvegicus) (UniProt P08482); assay: qHTS Assay for Antagonists of Acetylcholine Muscarinic M1 Receptor: Kinetic Measurement of Intracellular Calcium Response (AID 943);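 further: Fluo-4 calcium signal as peak divided by basal fluorescence over 4 min; series mostly up to about 35 µM; nearly all actives have a fitted effect of over 75% in size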
Outline: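 Antagonism measured as reduction of carbachol-evoked (EC80, 100 nM final) calcium flux in rat M1-CHO cells after 10 min compound exposure. Fluo-4 signal read kinetically; ratio of maximal to basal fluorescence.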

[16] = molecular target: Muscarinic acetylcholine receptor M1 (Rattus norvegicus) (UniProt P08482); assay: qHTS Assay for Antagonists of Acetylcholine Muscarinic M1 Receptor: Measurement of IP-One Response (AID 944); further: nearly all actives have a fitted effect of over 75% in size
Outline: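 IP1 accumulation measured via TR-FRET between d2-IP1 and Eu-cryptate anti-IP1 antibody after carbachol (200 nM, EC80) stimulation for 30 min; rat M1-transfected CHO cells received compound 10 min before agonist.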

[17] = molecular target: Pyruvate kinase (Leishmania mexicana) (UniProt Q27686); assay: qHTS Validation Assay for Inhibitors of Leishmania Mexicana Pyruvate Kinase (AID 945);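 further: 0% = DMSO only neutral control wells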
Outline: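 An endpoint luciferase assay: 0.2 nM LmPYK E451W turns over 0.5 mM PEP with 0.1 mM ADP for 1 h at room temperature, pH 7.2, before PKLight addition. Values are normalized to DMSO-only wells.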

[18] = molecular target: Cytochrome P450 3A4 (Homo sapiens) (UniProt P08684); assay: qHTS Assay for Activators of Cytochrome P450 3A4 (AID 885); further: nearly all actives have a fitted effect of over 65% in size
Outline: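 Luminescent readout of luciferin formed from 25 uM Luciferin-PPXE (KM level) by 20 nM CYP3A4 in 200 mM KPO4, with 60 min NADPH-driven reaction at room temperature after 10 min compound exposure. Ketoconazole (57 uM) defined 100% inhibition.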

[19] = qHTS Assay for Identification of Small Molecule Agonists for Hypoxia Response Element Signaling Pathway (AID 914; active means well fitted activation curve with a large enough effect in the signal ratio, with a control signal flat, not every such curve was filed as active; the % refers to the signal ratio; further: % of control where 0% means no effect); conditions: ME-180 (cervical carcinoma) HRE-bla reporter, beta-lactamase ratio, CoCl2, 17 h; hits give high values
Outline: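 In Opti-MEM containing 0.5% dialyzed FBS and 10 mM HEPES, ME-180 HRE-bla cells received a compound titration and EC50 CoCl2. They were incubated 17 hours, then CCF4-loaded 2.5 hours at room temperature before ratio reading.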

[20] = molecular target: Cytochrome P450 2D6 (Homo sapiens) (UniProt P10635); assay: qHTS Assay for Inhibitors and Substrates of Cytochrome P450 2D6 (AID 891);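 further: luciferin methyl ether substrate demethylated by CYP2D6 with NADPH regeneration; on the % scale 0 is the no-effect control and ±100 the full control effect; nearly all actives have a fitted effect of over 60% in size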
Outline: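 Luminescent read-out of luciferin formed by 5 nM human CYP2D6 demethylating 30 uM Luciferin-ME EGE (Km level) over 60 min at room temperature after NADPH regeneration addition. Data normalized to full inhibition by 1.43 uM quinidine.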

Chain of Cytochrome P450 3A4 (Homo sapiens) (P08684 whole entry, looked up): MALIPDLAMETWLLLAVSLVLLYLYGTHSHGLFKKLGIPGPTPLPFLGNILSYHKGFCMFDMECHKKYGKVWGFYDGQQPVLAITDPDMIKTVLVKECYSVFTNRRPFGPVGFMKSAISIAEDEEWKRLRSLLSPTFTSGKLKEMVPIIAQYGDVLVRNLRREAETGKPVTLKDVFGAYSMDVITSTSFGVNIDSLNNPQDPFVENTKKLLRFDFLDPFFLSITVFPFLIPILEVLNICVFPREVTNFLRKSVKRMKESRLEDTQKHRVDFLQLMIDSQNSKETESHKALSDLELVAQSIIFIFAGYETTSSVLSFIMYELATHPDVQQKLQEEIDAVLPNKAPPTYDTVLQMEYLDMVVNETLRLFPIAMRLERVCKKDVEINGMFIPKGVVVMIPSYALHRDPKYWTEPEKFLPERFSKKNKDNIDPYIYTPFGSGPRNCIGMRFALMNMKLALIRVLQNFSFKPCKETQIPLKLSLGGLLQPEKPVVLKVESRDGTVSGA
Chain of Cytochrome P450 2C9 (Homo sapiens) (P11712 whole entry, looked up): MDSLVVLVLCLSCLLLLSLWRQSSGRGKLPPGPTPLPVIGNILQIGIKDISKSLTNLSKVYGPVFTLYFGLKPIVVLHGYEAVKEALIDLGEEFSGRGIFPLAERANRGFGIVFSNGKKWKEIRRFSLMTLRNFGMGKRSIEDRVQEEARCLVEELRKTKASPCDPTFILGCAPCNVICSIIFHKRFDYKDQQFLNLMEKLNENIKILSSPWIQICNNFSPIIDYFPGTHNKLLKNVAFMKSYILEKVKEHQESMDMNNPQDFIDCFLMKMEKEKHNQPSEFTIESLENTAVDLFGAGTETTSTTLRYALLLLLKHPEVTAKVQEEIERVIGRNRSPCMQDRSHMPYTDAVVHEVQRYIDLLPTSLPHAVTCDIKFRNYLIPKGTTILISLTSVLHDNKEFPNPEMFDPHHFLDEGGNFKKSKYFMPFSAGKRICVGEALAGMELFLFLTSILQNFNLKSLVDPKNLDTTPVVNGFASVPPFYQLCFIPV
Chain of Muscarinic acetylcholine receptor M1 (Rattus norvegicus) (P08482 whole entry, looked up): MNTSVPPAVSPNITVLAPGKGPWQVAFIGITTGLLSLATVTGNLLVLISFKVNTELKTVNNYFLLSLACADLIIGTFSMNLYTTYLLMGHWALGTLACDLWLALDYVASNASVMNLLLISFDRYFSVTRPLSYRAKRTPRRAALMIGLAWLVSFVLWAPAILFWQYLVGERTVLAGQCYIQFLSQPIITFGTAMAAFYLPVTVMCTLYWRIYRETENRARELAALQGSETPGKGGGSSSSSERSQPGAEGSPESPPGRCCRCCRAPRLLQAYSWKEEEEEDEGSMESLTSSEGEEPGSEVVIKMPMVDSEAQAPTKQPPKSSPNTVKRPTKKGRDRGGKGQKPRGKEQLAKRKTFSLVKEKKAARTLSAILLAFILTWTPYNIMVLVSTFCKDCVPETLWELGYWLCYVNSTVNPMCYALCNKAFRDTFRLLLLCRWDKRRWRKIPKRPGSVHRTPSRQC
Chain of Cytochrome P450 2C19 (Homo sapiens) (P33261 whole entry, looked up): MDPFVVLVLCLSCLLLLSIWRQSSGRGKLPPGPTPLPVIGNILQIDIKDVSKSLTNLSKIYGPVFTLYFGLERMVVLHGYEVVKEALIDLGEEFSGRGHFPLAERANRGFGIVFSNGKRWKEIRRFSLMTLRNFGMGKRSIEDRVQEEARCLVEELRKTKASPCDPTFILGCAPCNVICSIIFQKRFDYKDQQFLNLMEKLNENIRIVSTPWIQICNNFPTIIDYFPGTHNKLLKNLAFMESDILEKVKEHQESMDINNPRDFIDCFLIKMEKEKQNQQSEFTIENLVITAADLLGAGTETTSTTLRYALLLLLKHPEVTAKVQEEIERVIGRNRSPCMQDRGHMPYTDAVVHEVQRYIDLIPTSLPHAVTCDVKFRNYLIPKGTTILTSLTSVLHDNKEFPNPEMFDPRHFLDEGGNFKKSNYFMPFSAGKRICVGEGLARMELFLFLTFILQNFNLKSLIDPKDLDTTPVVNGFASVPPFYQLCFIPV
Chain of Guanine nucleotide-binding protein G(i) subunit alpha-1 (Homo sapiens) (P63096 whole entry, looked up): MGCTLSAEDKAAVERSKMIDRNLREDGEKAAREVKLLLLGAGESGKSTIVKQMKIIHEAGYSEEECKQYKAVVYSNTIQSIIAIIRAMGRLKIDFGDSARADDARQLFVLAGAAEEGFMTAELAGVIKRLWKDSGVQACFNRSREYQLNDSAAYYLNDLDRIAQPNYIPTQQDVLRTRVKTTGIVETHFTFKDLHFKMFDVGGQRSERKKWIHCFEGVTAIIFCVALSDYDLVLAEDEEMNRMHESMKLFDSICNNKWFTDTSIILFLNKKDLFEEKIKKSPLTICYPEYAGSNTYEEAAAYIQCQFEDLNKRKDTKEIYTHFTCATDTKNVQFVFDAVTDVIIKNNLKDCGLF
Chain of Pyruvate kinase (Leishmania mexicana) (Q27686 2-499 E452W): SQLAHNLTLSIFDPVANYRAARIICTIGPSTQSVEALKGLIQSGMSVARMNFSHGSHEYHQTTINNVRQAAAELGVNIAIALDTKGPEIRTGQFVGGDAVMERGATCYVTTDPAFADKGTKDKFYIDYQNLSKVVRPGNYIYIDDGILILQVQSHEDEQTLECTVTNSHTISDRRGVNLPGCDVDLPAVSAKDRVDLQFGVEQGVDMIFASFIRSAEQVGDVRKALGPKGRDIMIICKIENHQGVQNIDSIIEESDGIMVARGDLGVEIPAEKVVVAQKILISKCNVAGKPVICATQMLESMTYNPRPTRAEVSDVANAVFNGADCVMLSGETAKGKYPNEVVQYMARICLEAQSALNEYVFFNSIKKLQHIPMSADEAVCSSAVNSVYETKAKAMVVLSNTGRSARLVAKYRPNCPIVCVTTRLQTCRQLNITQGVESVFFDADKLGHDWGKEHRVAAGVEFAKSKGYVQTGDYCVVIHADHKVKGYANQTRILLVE
Chain of Cytochrome P450 2D6 (Homo sapiens) (P10635 whole entry, looked up): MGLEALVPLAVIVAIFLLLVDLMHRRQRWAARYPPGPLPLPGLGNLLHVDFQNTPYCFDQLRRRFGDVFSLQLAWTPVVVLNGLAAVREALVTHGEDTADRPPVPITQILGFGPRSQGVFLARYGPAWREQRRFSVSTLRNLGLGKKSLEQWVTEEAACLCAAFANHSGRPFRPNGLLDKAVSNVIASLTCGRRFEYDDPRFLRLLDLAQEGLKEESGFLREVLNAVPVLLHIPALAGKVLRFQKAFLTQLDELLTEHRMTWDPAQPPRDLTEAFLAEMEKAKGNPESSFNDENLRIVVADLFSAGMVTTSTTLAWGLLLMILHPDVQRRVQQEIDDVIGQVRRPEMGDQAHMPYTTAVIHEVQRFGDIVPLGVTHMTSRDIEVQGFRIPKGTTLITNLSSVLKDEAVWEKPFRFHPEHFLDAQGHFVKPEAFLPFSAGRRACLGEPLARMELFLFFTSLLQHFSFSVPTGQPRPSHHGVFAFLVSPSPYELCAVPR

CCCCCCCC(=O)OCC(COC(=O)CCCCCCC)OC(=O)CCCCCCC
inactive: outcome [1] | outcome [2] | outcome [3] | outcome [4] | outcome [5] | outcome [6] | outcome [7] | outcome [8]

CC(=O)OCC(COC(C)=O)OC(C)=O
inactive: outcome [1] | outcome [2] | outcome [3] | outcome [4] | outcome [5] | outcome [6] | outcome [9] | outcome [7] | outcome [10] | outcome [8]

Cc1c(N(C)C)c(=O)n(-c2ccccc2)n1C
inactive: outcome [1] | outcome [2] | outcome [3] | outcome [4] | outcome [5] | outcome [6] | outcome [7] | outcome [8]

O=C1C(c2[nH]c3ccccc3c2O)=Nc2ccccc21
inactive: outcome [1] | outcome [2] | outcome [3] | outcome [4] | outcome [5] | outcome [6] | outcome [7] | outcome [8]

FC(F)(F)C(Cl)Br (stereo not drawn)
inactive: outcome [1] | outcome [2] | outcome [3] | outcome [4] | outcome [5] | outcome [6] | outcome [7] | outcome [8]

CCCC(O)C(CC)CO (stereo not drawn)
inactive: outcome [1] | outcome [2] | outcome [3] | outcome [4] | outcome [5] | outcome [6] | outcome [7] | outcome [8]

CC(=O)NCc1c(I)c(NC(C)=O)c(I)c(C(=O)O)c1I
inactive: outcome [6] | outcome [9] | outcome [10]

C[C@@H]1CCC[C@H](C)N1
inactive: Potency [11] | Potency [12]

Nc1ccc(S(=O)(=O)c2ccc(N)cc2)cc1
inactive: outcome [1] | outcome [2] | outcome [3] | outcome [4] | outcome [5] | outcome [9] | outcome [7] | outcome [10] | outcome [8]

NC(=O)CC[C@@H](N)C(=O)O
inactive: outcome [13] | outcome [14] | outcome [15] | outcome [16] | outcome [17]

Cc1cc(C)nc(NS(=O)(=O)c2ccc(N)cc2)n1
inactive: outcome [1] | outcome [2] | outcome [3] | outcome [4] | outcome [5] | outcome [18] | outcome [9] | activation [19] -4.03% | outcome [7] | outcome [10] | outcome [8]

CC(=O)Nc1ccc(C(=O)O)cc1
inactive: outcome [1] | outcome [2] | outcome [3] | outcome [4] | outcome [5] | outcome [6] | outcome [7] | outcome [8]

O=C(Cn1ccnc1[N+](=O)[O-])NCCO
inactive: outcome [6] | Potency [12] | outcome [9] | outcome [10]

NC(=O)NC1NC(=O)NC1=O (stereo not drawn)
inactive: outcome [6] | outcome [9] | outcome [10]

CC(=O)Nc1cccc(O)c1
inactive: outcome [1] | outcome [2] | outcome [3] | outcome [4] | outcome [5] | outcome [6] | outcome [9] | outcome [7] | outcome [10] | outcome [8]

O=C(O)COC(=O)Cc1ccccc1Nc1c(Cl)cccc1Cl
inactive: activation [19] -4.27%
active: Potency [11] 1.58 µM

Cc1cccc(Nc2ccccc2C(=O)O)c1C
active: Potency [11] 7.94 µM
inactive: outcome [6] | outcome [9] | outcome [10]

CCN(CC)C(=O)c1cccc(C)c1
inactive: outcome [1] | outcome [2] | outcome [3] | outcome [4] | outcome [5] | outcome [9] | outcome [7] | outcome [10] | outcome [8]

NS(=O)(=O)c1ccc(C(=O)O)cc1
inactive: Potency [11] | activity change, negative = inhibition [6] -0.84% [at 11.4 µM] | Potency [20] | Potency [12]

CC(=O)Nc1ccccc1
inactive: outcome [1] | outcome [2] | outcome [3] | outcome [4] | outcome [5] | outcome [6] | outcome [9] | outcome [7] | outcome [10] | outcome [8]

CN1C(C)(C)CCCC1(C)C
inactive: outcome [13] | outcome [9] | outcome [14] | outcome [10] | outcome [15] | outcome [16] | outcome [17]

NC(N)=NS(=O)(=O)c1ccc(N)cc1
inactive: outcome [6] | outcome [9] | outcome [10]

C=CCNC(N)=S
inactive: outcome [1] | outcome [2] | outcome [3] | outcome [4] | outcome [5] | outcome [6] | outcome [7] | outcome [8]

O=C(O)CCCCC1CCSS1 (stereo not drawn)
inactive: outcome [1] | outcome [2] | outcome [3] | outcome [4] | outcome [5] | outcome [6] | outcome [9] | outcome [7] | outcome [10] | outcome [8]

C[N+]1(C)CCCC(OC(=O)C(O)(c2ccccc2)c2ccccc2)C1 (stereo not drawn)
inactive: outcome [6] | outcome [9] | outcome [10]

NS(=O)(=O)c1cc(C2(O)NC(=O)c3ccccc32)ccc1Cl (stereo not drawn)
inactive: outcome [6] | outcome [9] | outcome [10]
